± gives the standard deviation.
Experiments:
Conditions in all cases: modulator concentration 10 µM
[1] = tested on: RAW-Dual (murine macrophage reporter line); assay: NF-kB reporter (SEAP) activity fold change vs agonist alone; higher = enhanced NF-kB activity
Method in brief: (§1)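 RAW-Dual murine macrophage reporter cells were plated at 50 000 per well in 384-well plates, pin-transferred compound to 10 μM final, and pre-incubated for 1 hour at 37 °C before a PRR agonist was added and the cells incubated overnight. NF-κB activity was read from supernatant SEAP with QUANTI-Blue at 620 nm absorbance, and IRF activity from Lucia luciferase with QUANTI-Luc by luminescence. Each signal was expressed as fold change by dividing by the mean agonist-only control on the same plate. Two replicate plates were averaged, with errors obtained by propagation.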

[2] = tested on: RAW-Dual (murine macrophage reporter line); assay: IRF reporter (Lucia luciferase) activity fold change vs agonist alone; higher = enhanced IRF activity
Method in brief: as §1

[3] = tested on: RAW-Dual (murine macrophage reporter line); assay: viability score (confluency relative to resting cells, overnight) (fraction); higher = more viable, active = viable (0.7 or more)
Method in brief: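 A compound met the cutoff when both of two confluency masks exceeded 70% of resting cells. Those masks were made with IncuCyte software from IncuCyte images of RAW-Dual macrophages treated overnight at 10 μM final. This is the basis of the viability score, which is confluency relative to resting cells.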

[4] = agonist: CpG ODN 1826 0.5 ug/mL

Row | SMILES | NF-kB reporter [1, 4] | NF-kB reporter ([1]; agonist: LPS 0.1 ug/mL) | NF-kB reporter ([1]; agonist: MPLA […]) | IRF reporter ([2]; agonist: 3'3'-cGAMP 10 ug/mL) | IRF reporter ([2]; agonist: LPS 0.1 ug/mL) | IRF reporter ([2]; agonist: MPLA […]) | viability score [3]
1 | C1CCc2nnnn2CC1 [Prestw-162] | 1.27 ± 0.3 | 0.966 ± 0.18 | 1.03 ± 0.1 | 0.941 ± 0.039 | 1.11 ± 0.17 | 1.03 ± 0.23 | 1.01 (active)
2 | O=C(NCCN1CCN(c2ccccc2)CC1)c1ccc(F)cc1 | 1 ± 0.081 | 1.04 ± 0.051 | 1.03 ± 0.026 | 1.1 ± 0.18 | 0.94 ± 0.045 | 0.83 ± 0.084 | 1 (active)
3 | CC(C)=CCOc1c2occc2cc2ccc(=O)oc12 | 1.13 ± 0.27 | 0.823 ± 0.064 | 0.957 ± 0.088 | 1.09 ± 0.047 | 1.47 ± 0.17 | 1.58 ± 0.21 | 0.95 (active)
4 | Cc1cccc2sc(NC(=O)c3cccn(Cc4ccc(Br)cc4)c3=O)nc12 | 1.06 ± 0.12 | 1.13 ± 0.096 | 1.02 ± 0.15 | 1.04 ± 0.052 | 1.32 ± 0.084 | 1.12 ± 0.085 | 1 (active)
5 | CCOC(=O)c1ccccc1-c1ccc(C=C2C(=O)NC(=O)N(c3ccc(C)cc3)C2=O)o1 | 0.912 ± 0.071 | 0.931 ± 0.058 | 0.971 ± 0.087 | 0.999 ± 0.061 | 1.4 ± 0.081 | 1.7 ± 0.14 | 0.951 (active)
6 | CN1C2CCC1CC(OC(=O)C(CO)c1ccccc1)C2 (stereo unspecified) | 1.23 ± 0.29 | 1.19 ± 0.083 | 1.14 ± 0.098 | 0.91 ± 0.032 | 1.24 ± 0.15 | 1.15 ± 0.16 | 0.986 (active)
7 | CC[C@@H](C(N)=O)N1CCCC1=O | 1.04 ± 0.1 | 1.05 ± 0.059 | 0.993 ± 0.056 | 1.06 ± 0.17 | 0.88 ± 0.075 | 0.863 ± 0.15 | 1 (active)
8 | COc1cc(CNCCc2ccc(OC)c(OC)c2)cc(OC)c1 | 0.973 ± 0.078 | 0.959 ± 0.14 | 0.989 ± 0.093 | 1.02 ± 0.032 | 1.22 ± 0.13 | 1.45 ± 0.18 | 1.02 (active)
9 | CN1CC(CNC(=O)OCc2ccccc2)CC2c3cccc4c3c(cn4C)CC21 (stereo unspecified) | 1.02 ± 0.065 | 0.966 ± 0.11 | 0.963 ± 0.08 | 0.986 ± 0.034 | 1.43 ± 0.14 | 1.2 ± 0.18 | 0.997 (active)
10 | O=C1NC(=S)NC(=O)C1=Cc1ccc(OCc2ccc(F)cc2)c(Cl)c1 | 0.918 ± 0.092 | 0.943 ± 0.064 | 0.802 ± 0.05 | 0.765 ± 0.02 | 1.13 ± 0.095 | 0.824 ± 0.14 | 1.01 (active)
11 | CCCC(=O)c1ccc(N2CCN(C)CC2)c(F)c1 | 0.956 ± 0.097 | 0.876 ± 0.1 | 0.906 ± 0.088 | 1.02 ± 0.056 | 1.22 ± 0.17 | 1.27 ± 0.24 | 1.03 (active)
12 | CC(C)N(CCC(C(N)=O)(c1ccccc1)c1ccccn1)C(C)C (stereo unspecified) | 0.86 ± 0.23 | 0.945 ± 0.09 | 0.99 ± 0.067 | 0.849 ± 0.064 | 0.94 ± 0.2 | 1.12 ± 0.13 | 0.998 (active)
13 | COc1cc2c(cc1OC)C1C(=O)c3ccc4c(c3OC1CO2)CC(C(C)C)O4 (stereo unspecified) | 1.11 ± 0.19 | 1.48 ± 0.12 | 2.31 ± 0.18 | 0.857 ± 0.06 | 1.89 ± 0.32 | 2.1 ± 0.4 | 0.976 (active)
14 | CCC1(C)CC(CCNCc2ccccc2)(c2ccc(C)cc2)CCO1 (stereo unspecified) | 0.701 ± 0.29 | 1.15 ± 0.099 | 1.19 ± 0.18 | 0.57 ± 0.018 | 1.38 ± 0.14 | 1.76 ± 0.31 | 0.547 (inactive)
15 | CN1C(=O)COc2c(C(=O)NC3CN4CCC3CC4)cc(Cl)cc21.Cl (stereo unspecified) | 0.661 ± 0.054 | 0.831 ± 0.09 | 1.08 ± 0.089 | 0.997 ± 0.046 | 1.42 ± 0.26 | 1.71 ± 0.51 | 0.94 (active)
16 | NC(=O)Cn1c(Cc2ccccc2Cl)nc2ccccc21 | 0.97 ± 0.061 | 0.84 ± 0.074 | 0.912 ± 0.031 | 0.996 ± 0.06 | 1.06 ± 0.093 | 0.99 ± 0.13 | 0.997 (active)
17 | CCC1(c2ccccc2)C(=O)N(Cc2ccccc2)C(=O)N(Cc2ccccc2)C1=O | 0.516 ± 0.03 | 1.08 ± 0.1 | 0.967 ± 0.056 | 1.17 ± 0.093 | 1.25 ± 0.14 | 1.18 ± 0.11 | 1.01 (active)

Row | SMILES | NF-kB reporter [1, 4] | NF-kB reporter ([1]; agonist: LPS 0.1 ug/mL) | NF-kB reporter ([1]; agonist: MPLA […]) | IRF reporter ([2]; agonist: 3'3'-cGAMP 10 ug/mL) | IRF reporter ([2]; agonist: LPS 0.1 ug/mL) | IRF reporter ([2]; agonist: MPLA […]) | viability score [3]
18 | COc1ccc(C(CN(C)C)C2(O)CCCCC2)cc1.Cl (stereo unspecified) | 1.07 ± 0.08 | 1.06 ± 0.1 | 0.971 ± 0.056 | 1.07 ± 0.22 | 0.867 ± 0.052 | 0.928 ± 0.081 | 1 (active)
19 | CC(=O)CC(c1ccccc1)c1c(OC(C)=O)c2ccccc2oc1=O (stereo unspecified) | 0.865 ± 0.059 | 0.925 ± 0.11 | 0.779 ± 0.1 | 0.908 ± 0.03 | 1.3 ± 0.1 | 1.14 ± 0.19 | 1 (active)
20 | CC(C)c1c(CN(C)C(C)Cc2ccccc2)n(C)n(-c2ccccc2)c1=O (stereo unspecified) [Prestw-703] | 1.35 ± 0.082 | 1 ± 0.17 | 1.05 ± 0.067 | 0.792 ± 0.03 | 1.02 ± 0.073 | 0.995 ± 0.14 | 0.998 (active)
21 | CCC1CN2CCC1CC2C(O)c1ccnc2ccc(OC)cc12 (stereo unspecified) | 1.05 ± 0.25 | 1.16 ± 0.066 | 1.1 ± 0.08 | 0.565 ± 0.021 | 1.21 ± 0.17 | 1.33 ± 0.26 | 0.983 (active)
22 | ClC(Cl)=C(c1ccc(Cl)cc1)c1ccc(Cl)cc1 | 1.14 ± 0.36 | 1.03 ± 0.068 | 1.07 ± 0.11 | 0.961 ± 0.055 | 1.12 ± 0.12 | 1.25 ± 0.12 | 0.714 (active)
23 | CC(C(O)c1ccccc1)N(C)C (stereo unspecified) | 0.96 ± 0.084 | 0.883 ± 0.065 | 0.955 ± 0.091 | 0.995 ± 0.031 | 1.26 ± 0.12 | 1.3 ± 0.19 | 1 (active)
24 | COc1ccc2c(c1)[nH]c1c(C)nccc12 | 0.6 ± 0.047 | 0.885 ± 0.074 | 0.949 ± 0.09 | 0.431 ± 0.019 | 0.653 ± 0.11 | 0.594 ± 0.11 | 1.03 (active)
25 | COC12CC(COC(=O)c3cncc(Br)c3)CN(C)C1Cc1cn(C)c3cccc2c13 (stereo unspecified) | 1.02 ± 0.11 | 1.01 ± 0.078 | 1.03 ± 0.13 | 0.905 ± 0.065 | 1.16 ± 0.11 | 1.19 ± 0.16 | 1.04 (active)
26 | COC(=O)c1ccc(N2C(=O)NC(=O)C(=Cc3ccc(OCc4ccccc4F)cc3)C2=O)cc1 | 1.06 ± 0.11 | 1.04 ± 0.057 | 0.88 ± 0.056 | 0.942 ± 0.043 | 1.25 ± 0.24 | 1.08 ± 0.25 | 1 (active)
27 | CCNCC.O=C(O)Cc1ccccc1Nc1c(Cl)cccc1Cl | 1.16 ± 0.18 | 1.08 ± 0.38 | 0.993 ± 0.058 | 0.921 ± 0.034 | 1.21 ± 0.43 | 1.02 ± 0.11 | 0.993 (active)
28 | CCOc1cc(C=C2N=C(c3cccc(C)c3)OC2=O)ccc1OC(=O)Cc1ccccc1 | 0.858 ± 0.069 | 0.959 ± 0.081 | 0.914 ± 0.057 | 0.8 ± 0.024 | 1.19 ± 0.1 | 0.964 ± 0.12 | 1.01 (active)
29 | CCCCCn1c(=O)c(C(=O)NCc2cccnc2)c(O)c2ccccc21 | 1.13 ± 0.086 | 1.25 ± 0.085 | 0.997 ± 0.062 | 1.02 ± 0.04 | 1.31 ± 0.087 | 1.34 ± 0.12 | 0.989 (active)
30 | O=C(CCCN1CCC(n2c(=O)[nH]c3ccccc32)CC1)c1ccc(F)cc1 [Prestw-484] | 0.641 ± 0.18 | 1.11 ± 0.096 | 1.02 ± 0.097 | 0.851 ± 0.035 | 1.1 ± 0.12 | 1.33 ± 0.14 | 1 (active)
31 | Cl.N=C(N)NN | 0.983 ± 0.15 | 1.02 ± 0.29 | 0.917 ± 0.064 | 0.892 ± 0.034 | 1.38 ± 0.27 | 1.25 ± 0.21 | 0.997 (active)
32 | CCOC(=O)c1ccccc1-c1ccc(C=C2C(=O)NC(=O)N(c3cccc(C)c3)C2=O)o1 | 1 ± 0.18 | 0.965 ± 0.11 | 0.881 ± 0.069 | 1 ± 0.029 | 1.2 ± 0.14 | 1.09 ± 0.12 | 0.995 (active)
33 | Fc1ccc(CNCCc2c[nH]c3ccccc23)cc1 | 0.733 ± 0.32 | 1.08 ± 0.15 | 0.955 ± 0.075 | 0.751 ± 0.063 | 1.1 ± 0.12 | 1.29 ± 0.28 | 0.599 (inactive)
